From PubChem BioAssay (NCI) come the findings set out here.

Molecules are shown by their SMILES. This is part of a sample that, as a whole, favours compounds with a hit. Of some 79,000 tested, about 15% had one in any assay. Values without a mark were called inactive. Calls of active or inactive are those of the source. Cut-off read from the data, not from the text of the source: active = growth inhibition above about 70%; inactive = the rest.

A short description of assay [1]: NCI Yeast Anticancer Drug Screen. Data for the rad50 strain (AID 155).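 Note: 0% = growth of vehicle-only cultures of the same strain.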 To be noted: S. cerevisiae rad50 strain growth inhibition; at 50.0 µM; stronger effect = higher value. A digest of the protocol: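 Vehicle-treated cultures provide the reference for the growth inhibition reported for compound-exposed, repair-deficient yeast.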
Assay [2] is described as follows: NCI Yeast Anticancer Drug Screen. Data for the mec2-1 strain (AID 157). To be noted: S. cerevisiae mec2-1 strain, at 50.0 µM, stronger effect = higher value. A digest of the protocol: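 mec2-1 yeast strain, carrying an alteration in DNA damage repair or cell cycle control, was exposed to compounds; growth inhibition was measured relative to vehicle-treated controls.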
Assay [3] is described as follows: NCI Yeast Anticancer Drug Screen. Data for the sgs1 mgt1 strain (AID 161).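 Note: 0% = growth of cultures given vehicle only.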 To be noted: S. cerevisiae sgs1 mgt1 strain, at 50.0 µM, stronger effect = higher value. The procedure, abridged: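 This yeast growth screen uses a strain with defined DNA-repair lesions; compound-treated growth is compared with vehicle-treated growth.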
Assay [4] in a line: NCI Yeast Anticancer Drug Screen. Data for the cln2 rad14 strain (AID 165).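 Note: 0% = growth equal to vehicle treated cultures.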 To be noted: S. cerevisiae cln2 rad14 strain, at 50.0 µM, stronger effect = higher value. A digest of the protocol: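 Yeast carrying cln2 and rad14 alterations (cell cycle control and DNA damage repair) were exposed to compounds. Growth inhibition was measured against vehicle-treated controls.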
Assay [5] in a line: NCI Yeast Anticancer Drug Screen. Data for the bub3 strain (AID 167). To be noted: S. cerevisiae bub3 mutant strain, at 50.0 µM, stronger effect = higher value. A digest of the protocol: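 Mutant yeast screening strain plus compound; vehicle-treated cultures serve as the 0% inhibition reference.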
Assay [6] can be described thus: NCI Yeast Anticancer Drug Screen. Data for the mlh1 rad18 strain (AID 175). To be noted: S. cerevisiae mlh1 rad18 strain growth inhibition; at 50.0 µM; stronger effect = higher value. A digest of the protocol: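 Growth inhibition of the yeast strain was measured after compound exposure and expressed relative to vehicle-treated controls. The strain carries defined defects in DNA damage repair.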

Take `CC(=O)NC(CCCc1ccccc1)C(=O)O` (centres undefined): the growth inhibition in assay [1] is 7.65%; in assay [2] it was 9%; in assay [3] it was -17.1%; in assay [4], -23.1%; in assay [5], 2.45%; in assay [6], -18.9%.

On to `C/C=C\CCCCCCCCCCCCCCCC`, for which the growth inhibition is -1.15% in assay [1]; -12.1% in assay [2]; -0.6% in assay [3]; 13.4% in assay [4]; -6.9% in assay [5]; 16.8% in assay [6].

Consider `O=C(NN(Cn1c(=S)sc2ccccc21)Cn1c(=S)sc2ccccc21)c1ccccc1O`, for which the growth inhibition in assay [1] was 86.7% (active); in assay [2] it was 74.2% (active); in assay [3], 89% (active); in assay [4], 57.6%; in assay [5] it was 69%; in assay [6], 76.2% (active).

`COC(=O)/C(=N/Nc1cccc(Cl)c1)C(C(=O)C(=O)Nc1cccc(Cl)c1C)c1nc2ccccc2nc1C` (centres undefined): the growth inhibition in assay [1] is 44.8%; in assay [2] it was 17.9%; in assay [3], 42%; in assay [4], 39.3%; in assay [5] it was 11.8%; in assay [6] it was 14.3%.

On to `CCn1c(=O)c2c3ccc(O)cc3[nH]c2c2ccc(O)cc21`, for which the growth inhibition in assay [1] was -63.7%; in assay [2], -74.6%; in assay [3], -4.8%; in assay [4] it was -14.6%; in assay [5], -23.8%; in assay [6] it was -43.5%.

For `CCOC(=O)c1cnc(SC)nc1Nc1ccc(OC)cc1`, the growth inhibition was 47.4% in assay [1]; 8.55% in assay [2]; 7.35% in assay [3]; 9.6% in assay [4]; 21.2% in assay [5]; 50.1% in assay [6].

As to `CCOC(=O)c1c(C)[nH]c(=S)c(C#N)c1-c1ccco1`, the growth inhibition is 17.7% in assay [1]; 6.15% in assay [2]; 10.8% in assay [3]; 4.4% in assay [4]; -3.35% in assay [5]; 28% in assay [6].

Take `Cc1ccc(C(C)C)cc1OC(=O)NC1CCCCC1`: the growth inhibition in assay [1] is -4%; in assay [2] it was 9.3%; in assay [3] it was 9.9%; in assay [4] it was -13.2%; in assay [5], -23.4%; in assay [6], -0.6%.

As to `CCOC(=O)c1nc2ccccc2nc1Nc1ccc(F)cc1`, the growth inhibition is -2.35% in assay [1]; -7.5% in assay [2]; 1.75% in assay [3]; 1.05% in assay [4]; -21.1% in assay [5]; -38% in assay [6].

For `CS/N=C(/c1ccc(/C(=N/SC)N(C)C)cc1)N(C)C`, the growth inhibition in assay [1] is 0.9%; in assay [2] it was -8.5%; in assay [3] it was 8.8%; in assay [4] it was -5.35%; in assay [5], -24.4%; in assay [6], 5.75%.

Turning to `O=C(O)C1(C(=O)O)CC2C3C=CC(C3)C2C1` (centres undefined), the growth inhibition in assay [1] was -7.75%; in assay [2], -11.7%; in assay [3], 0.35%; in assay [4] it was -48.8%; in assay [5], 18.8%; in assay [6], 20.5%.

`Cc1ccc(S(=O)(=O)C/C(=N\Nc2ccc([N+](=O)[O-])cc2[N+](=O)[O-])c2ccccc2)cc1`: the growth inhibition is 38.4% in assay [1]; -9.45% in assay [2]; 17.6% in assay [3]; 12.4% in assay [4]; -0.25% in assay [5]; 18.7% in assay [6].

With `CC(C(c1ccccc1)C(Br)C(=O)c1ccccc1)[N+](=O)[O-]` (centres undefined), the growth inhibition in assay [1] is 96.5% (active); in assay [2], 93.2% (active); in assay [3] it was 95% (active); in assay [4], 87.3% (active); in assay [5] it was 96.5% (active); in assay [6] it was 94.7% (active).

For the molecule `CCOc1ccc(/C=C2N=C(/C=C/c3ccccc3)OC\2=O)cc1`, the growth inhibition in assay [1] was 19%; in assay [2] it was 14.8%; in assay [3] it was 19.1%; in assay [4], 16.6%; in assay [5], 3.2%; in assay [6], 3.75%.

Regarding `Cc1cccc(C)c1NC(=O)C1C(=O)N(c2c(C)cccc2C)C(=O)/C1=N\NC(N)=S` (centres undefined), the growth inhibition in assay [1] was -15.2%; in assay [2] it was -24.4%; in assay [3], -37.4%; in assay [4], -9.5%; in assay [5], -31.1%; in assay [6], -34.9%.

Turning to `Oc1ccc2ccccc2c1C=Nc1ccc(SSc2ccc(N=Cc3c(O)ccc4ccccc34)cc2)cc1`, the growth inhibition in assay [1] is -6.6%; in assay [2], -10.1%; in assay [3], -19.6%; in assay [4] it was -59.5%; in assay [5], 0.9%; in assay [6], -3.1%.

Take `COc1cc2c(cc1OC)C(=O)C(C1=C(SC(=N)N)C(=O)c3cc(OC)c(OC)cc31)C2` (centres undefined): the growth inhibition in assay [1] was -7.4%; in assay [2], -21.9%; in assay [3], -7.75%; in assay [4] it was -0.65%; in assay [5], 2.85%; in assay [6], -2%.

Take `CCCCCCOC(=O)c1ccccn1`: the growth inhibition was -5.85% in assay [1]; 1.7% in assay [2]; 0.15% in assay [3]; -91.6% in assay [4]; 17.6% in assay [5]; -26.6% in assay [6].

Regarding `O=C(O)c1cc(Cl)ccc1-c1ccc(Cl)cc1C(=O)Nc1ccc2c(c1)Cc1ccccc1-2`, the growth inhibition in assay [1] was 91.3% (active); in assay [2], 89.7% (active); in assay [3], 94.6% (active); in assay [4], 87.8% (active); in assay [5], 85.3% (active); in assay [6] it was 94.9% (active).
